Measured values reported in ChEMBL document CHEMBL1961873, “Compounds: GSK PKIS; Assays: Nanosyn kinase panel” (2012).

Tests used:
[1] = target: Death-associated protein kinase 1 (Homo sapiens) (UniProt P53355); settings: at 1 µM;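 further: each value is a mean inhibition figure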
[2] = target: T1, Serine/threonine-protein kinase DCLK2 (Homo sapiens) (UniProt Q8N568); settings: at 0.1 µM
T1 sequence (whole entry): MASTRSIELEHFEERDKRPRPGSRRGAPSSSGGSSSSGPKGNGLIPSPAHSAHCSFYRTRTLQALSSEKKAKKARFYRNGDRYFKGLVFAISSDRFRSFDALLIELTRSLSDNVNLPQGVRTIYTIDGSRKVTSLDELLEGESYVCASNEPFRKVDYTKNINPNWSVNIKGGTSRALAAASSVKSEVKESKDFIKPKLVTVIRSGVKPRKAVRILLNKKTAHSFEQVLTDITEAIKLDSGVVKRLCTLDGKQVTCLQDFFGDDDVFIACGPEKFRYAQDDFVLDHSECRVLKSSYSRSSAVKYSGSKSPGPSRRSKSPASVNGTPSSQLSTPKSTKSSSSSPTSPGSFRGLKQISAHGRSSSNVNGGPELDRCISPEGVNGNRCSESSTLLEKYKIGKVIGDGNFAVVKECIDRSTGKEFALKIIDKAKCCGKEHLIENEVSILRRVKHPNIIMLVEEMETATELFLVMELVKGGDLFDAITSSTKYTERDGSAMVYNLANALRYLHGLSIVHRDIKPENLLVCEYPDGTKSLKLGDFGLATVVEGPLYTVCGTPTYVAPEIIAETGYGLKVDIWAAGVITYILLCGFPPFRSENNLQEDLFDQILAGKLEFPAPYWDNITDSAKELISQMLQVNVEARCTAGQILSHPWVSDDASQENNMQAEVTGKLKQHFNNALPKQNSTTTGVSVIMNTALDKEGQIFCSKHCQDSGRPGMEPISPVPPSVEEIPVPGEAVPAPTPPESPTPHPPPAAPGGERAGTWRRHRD

[3] = target: T1, Serine/threonine-protein kinase DCLK2 (Homo sapiens); settings: at 1 µM
[4] = target: MAP kinase-activated protein kinase 2 (Homo sapiens) (UniProt P49137); settings: at 0.1 µM
[5] = target: MAP kinase-activated protein kinase 2 (Homo sapiens) (UniProt P49137); settings: at 1 µM
[6] = target: MAP kinase-activated protein kinase 3 (Homo sapiens) (UniProt Q16644); settings: at 0.1 µM
[7] = target: MAP kinase-activated protein kinase 3 (Homo sapiens) (UniProt Q16644); settings: at 1 µM
[8] = target: Serine/threonine-protein kinase MARK1 (Homo sapiens) (UniProt Q9P0L2); settings: at 0.1 µM
[9] = target: Serine/threonine-protein kinase MARK1 (Homo sapiens) (UniProt Q9P0L2); settings: at 1 µM
[10] = target: MAP/microtubule affinity-regulating kinase 3 (Homo sapiens) (UniProt P27448); settings: at 0.1 µM
[11] = target: MAP/microtubule affinity-regulating kinase 3 (Homo sapiens) (UniProt P27448); settings: at 1 µM
[12] = target: T2, MAP/microtubule affinity-regulating kinase 4 (Homo sapiens) (UniProt Q96L34); settings: at 0.1 µM
T2 sequence (whole entry): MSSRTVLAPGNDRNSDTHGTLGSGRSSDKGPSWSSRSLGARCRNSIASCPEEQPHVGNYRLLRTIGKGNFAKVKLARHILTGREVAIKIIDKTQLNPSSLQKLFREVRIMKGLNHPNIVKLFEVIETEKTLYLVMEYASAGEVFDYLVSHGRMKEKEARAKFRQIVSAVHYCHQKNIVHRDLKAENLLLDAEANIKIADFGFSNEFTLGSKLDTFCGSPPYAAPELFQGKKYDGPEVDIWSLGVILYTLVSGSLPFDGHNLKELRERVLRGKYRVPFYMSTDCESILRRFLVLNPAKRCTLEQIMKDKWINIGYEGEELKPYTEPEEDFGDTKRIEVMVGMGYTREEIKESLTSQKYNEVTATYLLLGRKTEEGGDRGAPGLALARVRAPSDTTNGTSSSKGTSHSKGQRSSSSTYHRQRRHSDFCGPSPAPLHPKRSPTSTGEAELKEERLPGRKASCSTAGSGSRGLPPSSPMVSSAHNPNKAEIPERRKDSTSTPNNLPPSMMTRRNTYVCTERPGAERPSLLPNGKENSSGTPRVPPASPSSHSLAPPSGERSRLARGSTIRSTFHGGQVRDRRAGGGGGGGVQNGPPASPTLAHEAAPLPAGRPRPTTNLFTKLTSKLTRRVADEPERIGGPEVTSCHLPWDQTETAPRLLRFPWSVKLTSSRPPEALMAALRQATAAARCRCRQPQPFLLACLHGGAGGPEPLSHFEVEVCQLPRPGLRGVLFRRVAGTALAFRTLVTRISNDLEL

[13] = target: T2, MAP/microtubule affinity-regulating kinase 4 (Homo sapiens); settings: at 1 µM
[14] = target: Maternal embryonic leucine zipper kinase (Homo sapiens) (UniProt Q14680); settings: at 0.1 µM
[15] = target: Maternal embryonic leucine zipper kinase (Homo sapiens) (UniProt Q14680); settings: at 1 µM
[16] = target: MAP kinase-interacting serine/threonine-protein kinase 1 (Homo sapiens) (UniProt Q9BUB5); settings: at 0.1 µM
[17] = target: MAP kinase-interacting serine/threonine-protein kinase 1 (Homo sapiens) (UniProt Q9BUB5); settings: at 1 µM
[18] = target: MAP kinase-interacting serine/threonine-protein kinase 2 (Homo sapiens) (UniProt Q9HBH9); settings: at 0.1 µM
[19] = target: MAP kinase-interacting serine/threonine-protein kinase 2 (Homo sapiens) (UniProt Q9HBH9); settings: at 1 µM
[20] = target: Serine/threonine-protein kinase MARK2 (Homo sapiens) (UniProt Q7KZI7); settings: at 0.1 µM;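 further: mean percent inhibition of PAR-1Balpha kinase activity, reported from the GSK PKIS screen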
Serine/threonine-protein kinase MARK2 (Homo sapiens), sequence (Q7KZI7 whole entry): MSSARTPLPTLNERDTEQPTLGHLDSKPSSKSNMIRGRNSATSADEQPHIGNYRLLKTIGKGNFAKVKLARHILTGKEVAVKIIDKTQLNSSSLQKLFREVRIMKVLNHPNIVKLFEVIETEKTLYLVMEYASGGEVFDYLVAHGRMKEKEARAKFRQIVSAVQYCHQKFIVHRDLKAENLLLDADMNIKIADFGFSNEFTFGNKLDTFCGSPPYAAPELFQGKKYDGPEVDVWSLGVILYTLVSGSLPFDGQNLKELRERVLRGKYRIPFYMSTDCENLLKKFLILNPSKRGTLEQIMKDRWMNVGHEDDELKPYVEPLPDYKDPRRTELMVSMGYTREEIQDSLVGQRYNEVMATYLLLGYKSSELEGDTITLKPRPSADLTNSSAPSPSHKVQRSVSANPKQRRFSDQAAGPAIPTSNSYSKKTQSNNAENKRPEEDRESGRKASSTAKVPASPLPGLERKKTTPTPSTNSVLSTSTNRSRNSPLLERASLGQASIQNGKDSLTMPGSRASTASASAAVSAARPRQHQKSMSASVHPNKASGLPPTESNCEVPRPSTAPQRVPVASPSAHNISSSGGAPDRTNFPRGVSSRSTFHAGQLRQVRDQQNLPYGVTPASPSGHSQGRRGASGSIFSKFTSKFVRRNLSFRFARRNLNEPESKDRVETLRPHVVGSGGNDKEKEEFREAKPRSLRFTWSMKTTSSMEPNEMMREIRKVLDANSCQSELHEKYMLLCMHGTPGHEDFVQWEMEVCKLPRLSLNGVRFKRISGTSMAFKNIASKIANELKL

Death-associated protein kinase 1 (Homo sapiens), sequence (P53355 whole entry, looked up): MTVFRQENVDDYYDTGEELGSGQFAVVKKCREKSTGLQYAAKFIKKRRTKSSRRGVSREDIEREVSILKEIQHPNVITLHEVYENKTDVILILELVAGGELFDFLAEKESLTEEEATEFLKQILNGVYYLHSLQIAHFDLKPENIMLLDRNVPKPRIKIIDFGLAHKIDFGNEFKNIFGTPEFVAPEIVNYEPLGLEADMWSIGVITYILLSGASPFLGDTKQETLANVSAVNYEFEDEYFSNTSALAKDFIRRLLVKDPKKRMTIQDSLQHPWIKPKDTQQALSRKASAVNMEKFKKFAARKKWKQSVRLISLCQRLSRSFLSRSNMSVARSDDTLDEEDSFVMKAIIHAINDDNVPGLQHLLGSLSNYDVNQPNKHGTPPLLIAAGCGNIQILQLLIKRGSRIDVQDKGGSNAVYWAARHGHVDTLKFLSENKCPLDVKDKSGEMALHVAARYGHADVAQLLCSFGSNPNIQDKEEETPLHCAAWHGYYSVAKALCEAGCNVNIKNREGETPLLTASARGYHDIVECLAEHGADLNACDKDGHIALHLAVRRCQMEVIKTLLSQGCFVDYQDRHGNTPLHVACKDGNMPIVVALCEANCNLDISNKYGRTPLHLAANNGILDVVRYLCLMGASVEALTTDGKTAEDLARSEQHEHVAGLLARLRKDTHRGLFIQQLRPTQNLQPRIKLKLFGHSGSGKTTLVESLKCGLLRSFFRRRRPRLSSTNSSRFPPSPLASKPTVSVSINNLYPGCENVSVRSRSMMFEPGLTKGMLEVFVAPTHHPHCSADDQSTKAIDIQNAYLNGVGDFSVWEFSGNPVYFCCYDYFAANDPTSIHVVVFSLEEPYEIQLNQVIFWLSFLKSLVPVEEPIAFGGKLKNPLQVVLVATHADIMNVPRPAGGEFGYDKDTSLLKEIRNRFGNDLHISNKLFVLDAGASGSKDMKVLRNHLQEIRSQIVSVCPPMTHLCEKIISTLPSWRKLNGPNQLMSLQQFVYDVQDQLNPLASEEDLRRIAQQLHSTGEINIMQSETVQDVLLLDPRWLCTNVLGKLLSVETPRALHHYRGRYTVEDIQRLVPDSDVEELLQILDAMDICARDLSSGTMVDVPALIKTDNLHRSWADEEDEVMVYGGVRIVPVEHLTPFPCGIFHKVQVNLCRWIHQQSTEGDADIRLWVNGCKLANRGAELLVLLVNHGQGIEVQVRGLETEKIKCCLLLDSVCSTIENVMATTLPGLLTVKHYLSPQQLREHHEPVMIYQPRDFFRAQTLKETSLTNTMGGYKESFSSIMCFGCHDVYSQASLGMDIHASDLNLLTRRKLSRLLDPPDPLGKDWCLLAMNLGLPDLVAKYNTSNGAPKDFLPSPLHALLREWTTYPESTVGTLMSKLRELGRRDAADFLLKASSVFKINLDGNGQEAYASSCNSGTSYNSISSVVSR
Maternal embryonic leucine zipper kinase (Homo sapiens), sequence (Q14680 whole entry, looked up): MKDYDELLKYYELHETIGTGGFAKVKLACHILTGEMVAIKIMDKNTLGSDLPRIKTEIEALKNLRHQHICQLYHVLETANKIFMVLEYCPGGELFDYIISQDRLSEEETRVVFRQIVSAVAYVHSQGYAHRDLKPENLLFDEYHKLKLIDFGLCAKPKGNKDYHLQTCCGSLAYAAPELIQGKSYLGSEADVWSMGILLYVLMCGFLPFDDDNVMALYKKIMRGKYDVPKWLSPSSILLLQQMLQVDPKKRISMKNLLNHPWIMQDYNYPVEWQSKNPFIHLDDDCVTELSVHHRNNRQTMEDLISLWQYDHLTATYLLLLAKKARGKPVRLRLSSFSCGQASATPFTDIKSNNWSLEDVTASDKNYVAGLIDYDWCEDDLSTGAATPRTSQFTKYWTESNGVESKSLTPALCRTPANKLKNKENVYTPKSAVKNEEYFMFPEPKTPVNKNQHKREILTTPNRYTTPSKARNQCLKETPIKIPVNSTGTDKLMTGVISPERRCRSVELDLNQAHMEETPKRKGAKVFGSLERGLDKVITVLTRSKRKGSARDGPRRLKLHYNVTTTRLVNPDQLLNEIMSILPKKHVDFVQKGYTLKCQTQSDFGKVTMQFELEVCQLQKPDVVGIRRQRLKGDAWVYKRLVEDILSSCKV
MAP kinase-activated protein kinase 3 (Homo sapiens), sequence (Q16644 whole entry, looked up): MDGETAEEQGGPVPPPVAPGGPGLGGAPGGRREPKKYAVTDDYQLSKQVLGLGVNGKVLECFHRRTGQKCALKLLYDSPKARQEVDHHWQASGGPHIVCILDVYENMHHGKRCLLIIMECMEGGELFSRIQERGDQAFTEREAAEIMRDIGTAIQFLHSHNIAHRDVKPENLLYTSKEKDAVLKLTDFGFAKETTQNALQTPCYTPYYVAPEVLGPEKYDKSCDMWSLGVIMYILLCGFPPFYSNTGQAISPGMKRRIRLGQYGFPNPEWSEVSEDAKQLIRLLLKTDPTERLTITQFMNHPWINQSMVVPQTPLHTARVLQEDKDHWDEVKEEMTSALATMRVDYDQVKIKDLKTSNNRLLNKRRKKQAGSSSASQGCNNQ
MAP kinase-activated protein kinase 2 (Homo sapiens), sequence (P49137 whole entry, looked up): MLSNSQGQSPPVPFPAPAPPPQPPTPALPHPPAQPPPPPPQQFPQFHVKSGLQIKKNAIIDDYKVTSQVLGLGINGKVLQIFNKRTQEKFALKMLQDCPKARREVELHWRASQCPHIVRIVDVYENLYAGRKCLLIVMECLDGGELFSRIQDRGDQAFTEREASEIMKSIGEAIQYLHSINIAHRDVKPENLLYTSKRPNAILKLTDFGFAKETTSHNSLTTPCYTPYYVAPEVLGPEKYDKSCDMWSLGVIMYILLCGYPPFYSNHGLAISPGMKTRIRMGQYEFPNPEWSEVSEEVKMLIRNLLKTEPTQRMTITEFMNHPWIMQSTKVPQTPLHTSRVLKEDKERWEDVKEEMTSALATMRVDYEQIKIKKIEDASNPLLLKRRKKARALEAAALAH
MAP kinase-interacting serine/threonine-protein kinase 1 (Homo sapiens), sequence (Q9BUB5 whole entry, looked up): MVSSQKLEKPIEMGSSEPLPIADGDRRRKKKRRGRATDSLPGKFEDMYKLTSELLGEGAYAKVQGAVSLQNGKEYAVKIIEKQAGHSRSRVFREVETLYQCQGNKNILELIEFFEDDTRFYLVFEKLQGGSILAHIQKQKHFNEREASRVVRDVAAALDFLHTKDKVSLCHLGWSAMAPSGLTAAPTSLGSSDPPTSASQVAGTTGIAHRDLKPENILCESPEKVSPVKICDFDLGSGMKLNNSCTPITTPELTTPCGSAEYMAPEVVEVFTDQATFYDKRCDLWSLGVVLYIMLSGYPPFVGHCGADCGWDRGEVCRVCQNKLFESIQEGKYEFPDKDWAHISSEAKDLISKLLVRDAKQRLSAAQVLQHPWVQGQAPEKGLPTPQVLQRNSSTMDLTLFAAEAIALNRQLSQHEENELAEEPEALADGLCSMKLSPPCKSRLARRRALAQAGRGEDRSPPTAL
Serine/threonine-protein kinase MARK1 (Homo sapiens), sequence (Q9P0L2 whole entry, looked up): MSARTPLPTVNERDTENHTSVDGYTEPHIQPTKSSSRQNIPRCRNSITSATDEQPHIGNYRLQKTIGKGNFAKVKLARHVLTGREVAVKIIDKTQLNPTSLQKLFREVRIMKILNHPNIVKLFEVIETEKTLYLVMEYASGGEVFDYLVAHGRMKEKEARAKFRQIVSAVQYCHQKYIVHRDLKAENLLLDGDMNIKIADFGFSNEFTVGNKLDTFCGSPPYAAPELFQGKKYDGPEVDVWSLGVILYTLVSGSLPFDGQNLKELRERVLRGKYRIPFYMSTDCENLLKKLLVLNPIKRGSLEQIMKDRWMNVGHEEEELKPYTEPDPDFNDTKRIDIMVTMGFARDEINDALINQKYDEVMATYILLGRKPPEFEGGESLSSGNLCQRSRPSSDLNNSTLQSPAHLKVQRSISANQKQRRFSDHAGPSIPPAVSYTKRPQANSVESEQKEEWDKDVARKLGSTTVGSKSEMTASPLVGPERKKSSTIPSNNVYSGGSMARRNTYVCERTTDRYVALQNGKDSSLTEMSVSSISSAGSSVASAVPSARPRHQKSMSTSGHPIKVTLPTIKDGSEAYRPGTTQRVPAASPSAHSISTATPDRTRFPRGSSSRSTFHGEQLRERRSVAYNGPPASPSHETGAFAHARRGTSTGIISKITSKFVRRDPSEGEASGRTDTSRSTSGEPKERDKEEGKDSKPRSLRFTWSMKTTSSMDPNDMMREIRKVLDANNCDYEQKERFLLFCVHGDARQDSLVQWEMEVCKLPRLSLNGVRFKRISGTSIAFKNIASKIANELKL

SMILES	inhibition [1] [%]	inhibition [2] [%]	inhibition [3] [%]	inhibition [4] [%]	inhibition [5] [%]	inhibition [6] [%]	inhibition [7] [%]	inhibition [8] [%]	inhibition [9] [%]	inhibition [10] [%]	inhibition [11] [%]	inhibition [12] [%]	inhibition [13] [%]	inhibition [14] [%]	inhibition [15] [%]	inhibition [16] [%]	inhibition [17] [%]	inhibition [18] [%]	inhibition [19] [%]	inhibition [20] [%]
O=C1Nc2ccccc2/C1=C/Nc1ccc(-n2cncn2)cc1	7.29	1.71	-2.02	2.96	2.54	3.98	3.15	5.86	25.4	3.28	36.4	3.35	17.9	6.89	25.8	7.6	14.8	2.4	8.07	1.47
COc1cc2ncn(-c3cc(OCCc4ccccc4)c(C(N)=O)s3)c2cc1OC	1.51	0.43	0.05	0.61	1.03	2.1	4.28	3.11	3.45	3.88	1.74	0.87	0.86	3.07	1.31	2	6.3	0.86	12.8	1
Fc1ccc(-c2ncn(C3CCNCC3)c2-c2ccnc(Oc3ccc4c(c3)OCO4)n2)cc1	-4.62	2.01	2.26	0	-0.67	29.6	31.2	2.98	5.01	3.59	5.12	2.61	3.33	6.04	6.41	4.52	7.62	1.84	6.88	0.67
CN(c1ccc(NC(=O)Nc2c(Cl)cccc2Cl)cc1)c1ccnc(Nc2cccc(CS(C)(=O)=O)c2)n1	4.43	3.64	4.12	0.46	1.08	0.42	0.31	3.52	10.8	2.64	13.3	2.82	12.8	3.73	3.32	10.2	27.9	20.4	45.6	-0.82
O=C(NCC1CC1)c1ccc(-c2cccc(C(=O)NC3CC3)c2)cc1	3.86	1.31	-0.41	0.95	1.17	2	3.94	2.23	1.62	4.12	6.77	0.89	0.47	1.66	0.83	1.09	0.19	-1.06	0.04	0.08
O=C(Nc1n[nH]c2cc(-c3ccccc3)ccc12)C1CC1	7.04	0.55	1.05	3.04	2.8	5.91	4.31	4.97	9.42	5.89	9.09	2.2	5.77	5.64	3.69	6.55	31.4	3.14	10.2	1.54
Cc1ccc(C(=O)NC(C)C)cc1-c1ccc(C(=O)NCC2CC2)cc1	-2.3	-3.07	-1.07	-1.44	-1.8	0.42	9.15	0.27	0.65	0.19	-0.42	1.15	0.5	-2.85	-2.99	-1.07	-0.97	-0.04	1.12	0.38
COc1ccc2cc(-c3c(-c4ccncc4)nc(-c4ccc([S+](C)[O-])cc4C)n3C)ccc2c1 (stereo not given)	-9.4	-1.12	5.6	-3.43	-3.96	-6.68	-5.38	-1.01	-1.81	0.61	-1.9	-0.17	-0.24	0.29	0.51	5.22	10	0.98	3.96	-1.24
NS(=O)(=O)c1ccc(N/N=C2\C(=O)Nc3ccc(C(=O)NCCCn4ccnc4)cc32)cc1	14.2	1.59	2.86	4.69	5.55	9.93	10.6	5.69	22.3	1.88	5.47	3.39	14.6	6.78	46.9	7.7	16.8	3.98	14.2	1.13
C/C(Nc1ccc(S(N)(=O)=O)cc1)=C1/C(=O)Nc2ccccc21	1.66	4.83	2.32	-0.92	-0.57	-0.79	-0.11	4.3	32.8	2.37	19.8	4.34	28.2	2.57	41.9	-1.24	3.04	-1.74	3.41	2.01
CCN(CC)Cc1ccc(Nc2nccc(-c3cnn4ncccc34)n2)cc1	1.28	-4.15	1.64	0.69	2.01	2.61	3.32	4.03	20.9	4.34	24.7	4.42	18.9	12.5	55.4	2.28	9.82	2.76	8.84	3.28
NC(=O)c1cc(-c2ccc(F)cc2)cc(-c2ccncc2)c1N	1.25	-0.12	-0.85	2.21	1.35	4.03	5.82	2.29	4.17	3.27	-2.7	1.2	2.29	2.86	4.94	3.36	12.1	1.44	3.34	0.15
COc1ccc(C2=C(N3CCc4ccccc43)C(=O)NC2=O)cc1	4.07	2.43	0.92	2.76	1.74	4.85	5.21	3.48	5.45	3.65	4.14	1.18	2.26	4.31	7.73	3.88	6.21	1.85	4.28	-0.02
O=C(Nc1ccc(Oc2ccc3[nH]c(NC(=O)c4ccccc4)nc3c2)cc1)Nc1cc(C(F)(F)F)ccc1F	5.19	-1.34	-0.03	1.97	1.81	4.88	16.7	2.51	5.14	3.79	22.9	0.56	3.1	3.83	2.36	3.79	21	2.44	22.1	-0.01
CN(C)CCOc1ccc(-c2cc(-c3ccc4c(c3)CCC4=NO)c(-c3ccncc3)o2)cc1	-1.18	-2.52	-1.37	-1.35	-1.61	-1.27	-1.84	-2.08	1.81	-5.74	-0.6	-0.26	0.68	-1.71	-1.71	1.14	5.12	0.16	2.71	-1.72
